KDM5B inh: KDM5B demethylase inhibition; Q9UGL1; 220,000 tested, 2.6% active; KDM5B demethylase, FDH-coupled NADH fluorescence (FDH is formaldehyde dehydrogenase); Potency, µM (doses to about 57.7 µM), most hits filed as inhibitors; active means well fitted inhibition curve with a large enough effect; further: nearly all actives have a fitted effect of over 70% in size
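Compound dilutions met 200 nM (final) KDM5BΔAP for 10 min at room temperature before substrate addition. The substrate mix held 12.5 µM H3K4me3 with cofactors 25 µM α-ketoglutarate and 50 µM Fe²⁺. NADH signal gain over 30 min defined activity.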
Each line names hits and unclear results; the compound was inactive in the other large screens. Many of the other results were omitted from the sample, so hits are more common in it than they were.

N#Cc1cccc(C(=O)N[C@H]2[C@H](O)[C@H](O)C[C@@H]2c2cccnc2)c1	none
COc1ccc(C(CC(=O)N(C)Cc2cnc3ccccn23)c2ccccc2)cc1 (centres undefined)	KDM5B inh 31.6µM
CN(Cc1cccnc1)c1ccc2ncc(Nc3ccc(C(F)(F)F)cc3)n2n1	KDM5B inh 25µM
Cc1cccc(OCC2(CNC(=O)c3cccc(F)c3)C[C@@H](O)[C@@H](O)C2)n1 (some centres undefined)	none
CC1CCn2c(nc3cc(C(=O)NCCc4ccccc4)ccc32)C1 (centres undefined)	none
O=C(c1sccc1-c1ccccc1)N1CCN(S(=O)(=O)c2ccc(F)cc2F)CC1	none
O=C(Cc1cccc(F)c1)NCC(=O)N1CCCCCCNC(=O)CC1c1ccccc1 (centres undefined)	none
Cc1cc(C)c(C)c(S(=O)(=O)N2CCn3c(nn(CC4CC4)c3=O)C2)c1C	none
COc1coc(CN2Cc3[nH]cnc3CC2C(=O)O)cc1=O (centres undefined)	none
CC(C)CCOc1ccc(/C=C(/C#N)c2nc3ccccc3[nH]2)cc1	none
O=C(c1ccncc1)N1CC(Oc2ccccc2-c2nc(C3CC3)no2)C1	none
O=C1NCC2(CCN(Cc3ccccc3)CC2)Oc2ccccc21	none
O=c1ccc(-c2ccccc2)nn1Cc1ccc(F)cc1	none
Cc1cc(CNC(=O)c2cc(-c3ccccc3)cc3c2OCCN3C)no1	KDM5B inh 39.8µM
CN(C)c1ccc(CN2CC[C@H](c3nc4ncccc4[nH]3)C2)cc1	none
CCOc1ccccc1CN1CCC2(CCN([S+](=O)([O-])c3cccc(C(F)(F)F)c3)CC2)Oc2ccccc21	KDM5B inh 13µM
COc1cc(/C=C(/C#N)c2ccccn2)ccc1OCC(F)(F)F	none
CNc1ccc(C)cc1C(=O)N1CCN(C)C2(CCN(C)CC2)C1	KDM5B inh 20µM
COc1ccc(-c2nc(C(=O)N3CCCCC3C)nn2-c2ccccc2Cl)cc1 (centres undefined)	none
CCOc1ccc(C(=O)N2CCCN(c3cc(-c4ccc(F)cc4)[nH]n3)CC2)cc1	none
O=C1CN(C(=O)CCc2c[nH]c3ccccc23)CCN1	none
O=c1ccc2cc(S(=O)(=O)N3CCCCC3)ccc2o1	none
N#Cc1cn(CC(=O)Nc2ccc(F)c(Cl)c2)c2ccccc12	none
O=c1c2ccccc2c(-c2ccccc2)nn1Cc1nc(-c2ccc(Br)cc2)no1	none
CCN1CCN(CCNc2ncncc2-c2nc(-c3ccccc3)no2)CC1	none
CCN(CC)c1ncccc1CNC(=O)c1ccc(C)s1	none
Cc1c(CN2CCCC(CNC(=O)c3cccc4ccccc34)C2)[nH]c2ccccc12 (centres undefined)	none
CS(=O)c1ccc(C(=O)OCc2cc(Cl)c3c(c2)OCCCO3)cc1 (centres undefined)	none
CN(C)C[C@@H]1CN(c2ccncn2)C[C@H]1NC(=O)c1cc(Cl)ccc1F	none
CC1CCN(C(=O)CCC[C@H]2NC[C@@H]3C[C@H]2CN(Cc2ccccc2)C3)CC1	KDM5B inh 7.94µM
CCOC(=O)c1scc(-c2ccccc2)c1S(=O)(=O)Nc1ccccc1	none
COCCN1CCNc2nc(CNCc3cccc(Cl)c3)n(Cc3ccccc3)c2C1=O	none
CSc1ncc(Cl)c(C(=O)NCc2cccnc2)n1	none
Fc1ccccc1CNCCN1CCCC1	none
CC(=O)N1CCNc2cc(Nc3cccc(N(C)C)c3)ncc2C1	none
CC(=O)Nc1cccc(-c2cn(C)c(=O)n3cc(COc4ccccc4)nc23)c1	none
c1ccc(-c2cnc(Nc3cncnc3)c3c2CCO3)cc1	none
CCc1ccc(C(=O)CC2(O)C(=O)Nc3ccc(F)cc32)cc1 (centres undefined)	none
Cc1cc(C)n2c(Nc3ccc(C(C)C)cc3)c(-c3ccsc3)nc2n1	none
COc1ccc2[nH]c(=O)c(CCC(=O)NCCCN3CCCCC3C)cc2c1 (centres undefined)	KDM5B inh 28.2µM
O=C(Nc1ccc(S(=O)(=O)N(Cc2ccccc2)c2ccccc2)cc1)c1ccc(F)cc1	none
O=C(Nc1ccc(Cl)nc1)c1cc2cccnn2n1	KDM5B inh 35µM
Cn1nccc1OCc1cn2c(=O)n(C)cc(-c3cccc(OC(F)(F)F)c3)c2n1	none
Cc1ccc(SCCC(=O)NNC(=O)c2ccncc2)cc1	none
Cc1ccc(OCCC2CCN(C(=O)Cc3c[nH]c4ccccc34)C2)cc1 (centres undefined)	none
Fc1ccccc1-c1nnc(SCc2ccc3ccccc3n2)n1C1CC1	none
COc1ccc(CN[C@H]2[C@H](O)[C@H](O)C[C@@H]2c2ccccc2)cc1	none
CN(Cc1ccc(Cl)c(Cl)c1)Cc1nc2ccccc2o1	none
COc1ccc2cc(C(=O)NC3CCN(C(=O)N4CC5CC(C4)[C@H]4CCCC(=O)N4C5)CC3)[nH]c2c1 (some centres undefined)	KDM5B inh 28µM
CCn1c(SCC(=O)c2ccc(C#N)cc2)nnc1-c1ccc(F)cc1	none
Cc1cc(C)c(NC(=O)COC(=O)c2cccc(O)c2)c(Cl)c1	none
COc1ccc(CCNC(=O)c2cc(C3CC3)nc3c2cnn3C(C)C)cc1OC	none
O=C(CCc1cc2n(n1)CCCNC2)Nc1ccc2c(c1)OCCO2	none
CCc1c(C(=O)Nc2ccc(C)cc2)cnn1-c1ccc(OC)nn1	none
Cc1ncsc1C(=O)N1CCCn2nc(C)c(-c3ccccc3-c3ccccc3)c21	none
CN1C(=O)[C@H]2CN(Cc3ccc(F)c(Cl)c3)C[C@H]2C1=O	none
C#CCN(C)Cc1nc(C2(O)CCN(C(=O)C3CCCCC3)CC2)cs1	none
CN1CCN(S(=O)(=O)c2cccc(C(=O)Nc3cccc4cccnc34)c2)CC1	none
COc1ccc(-c2ccnc(-c3nnc(C)n3C(C)C)c2)cc1OC	KDM5B inh 35µM
C=CCNC(=O)c1cnn2ncccc12	KDM5B inh 31.6µM
Cc1ccc(CCC2CCN(C(=O)c3cccc(C#N)c3)CC2)cc1	none
COCCNC(=O)CCCN1C(=O)COc2ccc(C(=O)COc3c(C)ccc(C)c3C)cc21	none
CNC(C)c1ccncc1 (centres undefined)	KDM5B inh 16µM
O=C(CCN(Cc1ccco1)C1CCCC1)Nc1ccccc1	none
O=C(NC1CCOCC1)c1cc(-c2ccccc2F)cc2c1OCCN2Cc1cccnc1	KDM5B inh 22µM
Cc1nc(NCC2CC2)ncc1C(=O)O	KDM5B inh 22.4µM
O=C(NCCc1cccnc1)C1CCCN(C2CCOCC2)C1 (centres undefined)	none
COc1cc2c(cc1OC)C(C[C@H]1CN(C(=O)Nc3cccc(C(C)=O)c3)CC[C@H]1CC(=O)O)=NCC2	KDM5B inh 28µM
CC(CCc1ccccc1)NC(=O)Cn1cccc1-c1nc(-c2ccc(F)cc2)no1 (centres undefined)	none
On1nnc2c1ccc1nnn(O)c12	none
COc1cc(NS(=O)(=O)c2cccc(Cl)c2C)cc2sc(NC(C)=O)nc12	none
Cc1ccc(C)c(NC(=O)C(c2ccccc2)N2CCC(c3nc(C4CC4)n[nH]3)CC2)c1 (centres undefined)	none
CC1(C(=O)NCc2cnccn2)CCCc2cnc(Nc3ccccc3F)nc21 (centres undefined)	none
COCCNC(=O)c1nc(-c2ccsc2)c2ccccn12	KDM5B inh 40µM
COc1ccc(NC(=O)N2CCCC(c3noc(COc4ccccc4)n3)C2)c(C)c1 (centres undefined)	none
CN(Cc1ccccc1)C(=O)C1(C)CCCc2cnc(N(C)C)nc21 (centres undefined)	KDM5B inh 32µM
Cc1nn(C)c(C)c1S(=O)(=O)NC1CCc2nn(CC3CC3)c(=O)n2CC1 (centres undefined)	none
N#Cc1ccc(S(=O)(=O)Nc2c(NC3CCCCC3)c3ccccc3oc2=O)cc1	none
Cn1cnnc1-c1nn(C)c2c1CN(C(=O)c1nn(C)c3ccccc13)CC2	none
COCc1nc2nccc(-c3ccc4c(c3)OCCCO4)n2n1	KDM5B inh 18µM

Bioassay records deposited in PubChem by National Center for Advancing Translational Sciences (NCATS).
